Sfp PPTase inh = inhibitors of Bacillus subtilis Sfp phosphopantetheinyl transferase; Potency, µM, for inactives: largest response in the series, negative = inhibition, actives largely listed as inhibitors; Q9F4F7; 3.5% of 310,000 active; Biochemical Sfp PPTase activity, qHTS;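 further: the enzyme is Sfp with the accession as filed and its product quenches rhodamine fluorescence; 0% = enzyme reaction without inhibitor and -100% = no enzyme wells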
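With Hepes-Na pH 7.6 buffer containing 10 mM MgCl2, Sfp (15 nM) modified BHQ-2-YbbR (12.5 uM) using rhodamine-CoA (5 uM). Two reads 30 minutes apart at 525/598 nm yielded each well's rate.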
G9a inh = G9a (human) methyltransferase inhibition | Potency, µM (top dose mostly 102 µM), for inactives: at the top dose activity, negative = inhibition, most hits filed as inhibitors | Q96KQ7 | G9a H3K9 monomethylation, AlphaScreen, 2 h | 8.8% of 350,000 active | AID 504332; further: on the % scale 0 is the no-effect control and ±100 the full control effect; nearly all actives have a fitted effect of over 75% in size
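Signal arises when biotinylated H3K9 peptide, once monomethylated, bridges streptavidin donor and antibody-captured acceptor beads. Enzyme at 20 nM was preincubated 15 min with test compounds; peptide 500 nM and SAM 20 uM then reacted for 2 h.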
L3MBTL1 inh = blocks human L3MBTL1; AID 485360; 0.66% of 230,000 active; Q9Y468; AlphaScreen L3MBTL1–H3K9me1 peptide binding; Potency, µM (top dose mostly 57.1 µM), inactives show at the highest dose activity, negative = inhibition, hits mostly inhibitors; further: on the % scale 0 is the no-effect control and ±100 the full control effect; nearly all actives have a fitted effect of over 60% in size
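AlphaScreen assay: L3MBTL1 (50 nM final) was preincubated 30 min at room temperature with biotinylated H3(1-15)K9me1 peptide (75 nM final), then 30 min with library compounds; streptavidin donor and nickel chelate acceptor beads (10 ug/mL final) added, 30 min dark.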
JMJD2A Tudor = blocks the human JMJD2A Tudor domain; AID 504339; Potency, µM (series often up to 114 µM), for inactives: top-dose activity change, negative = inhibition, usual class: inhibitors; 4.4% of 390,000 active; O75164; AlphaScreen JMJD2A-Tudor / H3K4me3 peptide binding; further: on the % scale 0 is the no-effect control and ±100 the full control effect; nearly all actives have a fitted effect of over 50% in size
HP1b binding inh = inhibitors of HP1-beta chromodomain binding to methylated histone tails; 0.56% of 390,000 active; AlphaScreen HP1-beta / biotin-H3K9me3 peptide binding; Potency, µM (top dose mostly 114 µM), for the others: top-dose activity change, negative = inhibition, hits mostly inhibitors; P83916; further: nearly all actives have a fitted effect of over 70% in size
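AlphaScreen: HP1-beta (50 nM) preformed 30 min with biotin-H3(1-18)K9me3 peptide (50 nM) in PBS pH 7.4, 0.01% Tween-20. Compound added for 30 min at RT, then streptavidin donor/nickel chelate acceptor beads (10 ug/mL) for 30 min.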
BAZ2B block = blocks human BAZ2B; AlphaScreen BAZ2B-H3K14Ac peptide displacement; Potency, µM (titrated, usually from 114 µM), inactives show at the highest dose activity change, negative = inhibition, usual class: inhibitors; 4.4% of 360,000 active; further: on the % scale 0 is the no-effect control and ±100 the full control effect; nearly all actives have a fitted effect of over 60% in size
Target sequence (Q9UIF8 whole entry, looked up): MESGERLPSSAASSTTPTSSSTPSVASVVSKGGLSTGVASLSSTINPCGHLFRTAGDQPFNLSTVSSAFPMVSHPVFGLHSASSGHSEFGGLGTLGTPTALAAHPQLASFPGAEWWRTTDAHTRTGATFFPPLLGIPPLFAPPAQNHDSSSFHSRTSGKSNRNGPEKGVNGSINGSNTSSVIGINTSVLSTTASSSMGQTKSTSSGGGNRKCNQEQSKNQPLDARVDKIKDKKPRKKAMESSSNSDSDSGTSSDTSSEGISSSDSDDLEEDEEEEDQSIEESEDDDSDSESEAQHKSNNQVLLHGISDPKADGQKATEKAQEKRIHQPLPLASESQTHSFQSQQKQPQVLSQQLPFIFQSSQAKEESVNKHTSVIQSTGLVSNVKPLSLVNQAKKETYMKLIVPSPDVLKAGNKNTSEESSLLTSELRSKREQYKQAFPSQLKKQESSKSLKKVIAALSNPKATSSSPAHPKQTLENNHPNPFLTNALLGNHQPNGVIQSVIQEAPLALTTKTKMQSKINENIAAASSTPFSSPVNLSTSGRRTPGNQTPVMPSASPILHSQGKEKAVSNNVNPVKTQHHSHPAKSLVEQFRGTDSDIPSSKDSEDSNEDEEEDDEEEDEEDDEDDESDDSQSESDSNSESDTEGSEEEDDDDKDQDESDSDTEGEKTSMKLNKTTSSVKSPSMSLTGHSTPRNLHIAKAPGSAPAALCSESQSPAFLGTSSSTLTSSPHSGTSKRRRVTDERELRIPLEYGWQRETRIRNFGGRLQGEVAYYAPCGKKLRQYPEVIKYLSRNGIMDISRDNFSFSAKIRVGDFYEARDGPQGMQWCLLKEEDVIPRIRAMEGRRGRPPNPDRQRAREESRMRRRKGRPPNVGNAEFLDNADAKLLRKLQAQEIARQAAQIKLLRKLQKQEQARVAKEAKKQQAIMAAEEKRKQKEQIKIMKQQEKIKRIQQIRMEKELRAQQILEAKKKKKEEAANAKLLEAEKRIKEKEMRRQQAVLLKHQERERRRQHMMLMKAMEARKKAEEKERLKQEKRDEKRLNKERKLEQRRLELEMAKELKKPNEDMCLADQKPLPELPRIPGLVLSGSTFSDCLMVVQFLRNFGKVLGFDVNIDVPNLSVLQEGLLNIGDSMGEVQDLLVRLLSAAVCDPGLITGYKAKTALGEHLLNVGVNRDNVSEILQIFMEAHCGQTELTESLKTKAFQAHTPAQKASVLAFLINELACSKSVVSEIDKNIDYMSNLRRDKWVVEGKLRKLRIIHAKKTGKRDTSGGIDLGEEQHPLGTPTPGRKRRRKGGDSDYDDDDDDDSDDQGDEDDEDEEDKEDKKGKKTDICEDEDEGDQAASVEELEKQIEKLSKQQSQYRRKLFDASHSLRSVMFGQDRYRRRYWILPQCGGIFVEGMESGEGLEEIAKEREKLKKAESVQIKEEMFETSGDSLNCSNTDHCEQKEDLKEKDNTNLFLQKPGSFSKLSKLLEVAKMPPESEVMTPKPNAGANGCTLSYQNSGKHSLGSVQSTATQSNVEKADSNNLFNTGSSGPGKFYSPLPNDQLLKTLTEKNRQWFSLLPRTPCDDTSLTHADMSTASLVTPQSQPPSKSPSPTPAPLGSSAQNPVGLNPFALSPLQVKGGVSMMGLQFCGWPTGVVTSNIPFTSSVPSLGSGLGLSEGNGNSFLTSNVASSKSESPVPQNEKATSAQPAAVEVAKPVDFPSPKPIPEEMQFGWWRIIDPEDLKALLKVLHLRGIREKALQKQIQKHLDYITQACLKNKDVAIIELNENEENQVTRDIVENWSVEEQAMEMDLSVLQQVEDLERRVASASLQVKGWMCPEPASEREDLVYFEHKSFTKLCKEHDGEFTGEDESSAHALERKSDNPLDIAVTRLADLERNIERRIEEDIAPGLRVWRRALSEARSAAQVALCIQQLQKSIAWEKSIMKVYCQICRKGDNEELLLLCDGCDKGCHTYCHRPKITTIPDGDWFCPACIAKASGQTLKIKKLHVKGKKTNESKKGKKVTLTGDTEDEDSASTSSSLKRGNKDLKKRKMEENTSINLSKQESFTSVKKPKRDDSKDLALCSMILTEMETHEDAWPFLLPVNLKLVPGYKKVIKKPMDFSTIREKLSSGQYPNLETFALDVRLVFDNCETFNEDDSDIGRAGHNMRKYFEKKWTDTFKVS
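Compounds, titrated to a top concentration of 110 uM, were incubated 30 min at room temperature with preformed BAZ2B/acetyl-K14 H3 peptide complex (50 nM each). Proximity signal was measured by AlphaScreen after 20 min with beads.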
The depositor's hits bear a star; ? = inconclusive; nt = no result given; ! = a repeat was not active; [ ] = remark or other dose. Most compounds without a hit are left out; they make up all but 12% or so of the library. The call rests on the fitted dose curve; in most records, active means well fitted curve in the direction sought with a large enough effect; inconclusive means small, poorly fitted or top-dose-only effect, or another doubt; inactive means no such curve, though single readings can be large; an effect the other way counts as inactive or inconclusive. Potency means the concentration at half of the fitted maximal effect.

SMILES	Sfp PPTase inh	G9a inh	L3MBTL1 inh	JMJD2A Tudor	HP1b binding inh	BAZ2B block
CCn1c(O)c(/C=N/NC(=O)c2ccncc2)c(=O)[nH]c1=S	-6%	-22%[59 µM]	?	71µM*	48%	35µM*
CN1C(=O)C(=Cc2cn(CC(=O)N3CCCCC3)c3ccccc23)C(=O)N(C)C1=O	2%	?	nt	-11%	2%	0%
COc1ccccc1CN1CCN(Cc2ccc(Cl)cc2)CC1	79µM*	3.5µM*	-8%	40µM*	?	18µM*
CCC(C)c1ccc(N2C(=O)NC(=O)/C(=C/c3cccn3CCOc3ccc(C)cc3)C2=O)cc1 (stereo unspecified)	12%	27%[59 µM]	5%	-25%	23%	-9%
COc1cccc(CSc2nc(-c3ccccc3OC)nc3c2Cc2c(CO)cnc(C)c2O3)c1	nt	?	nt	-33%	8%	-34%
O=c1c2ccccc2nc(CSc2ncnc3nc[nH]c23)n1-c1ccccc1	50µM*	?	-1%[11.4 µM]	32µM*	-32%	10%
OCC(O)[C@H]1O[C@@H]2O[C@H](C(Cl)(Cl)Cl)O[C@@H]2[C@H]1O (stereo partly specified)	6%	?	nt	nt	nt	nt
CC1CCCCC1n1c(-c2cccnc2)n[nH]c1=S (stereo unspecified)	8%	14µM*	8%	7.1µM*	54%	-6%
OC12C3C4CC5C6C4C1C6C(C53)N2CCc1cccc(F)c1 (stereo unspecified)	7%	nt	nt	nt	nt	nt
C=CCN1CCC2(C)c3cc(O)ccc3C[C@H]1[C@H]2C	8%	nt	nt	nt	nt	nt
CN1CSC(=S)N(C)C1	45µM*	?	nt	-13%	-3%	3%
CCCCC/C=C\C/C=C\C/C=C\C/C=C\CCCC(=O)Nc1ccc(O)cc1	33%	-8%[59 µM]	nt	nt	nt	-20%
CCc1ccc(CNCCc2c[nH]c3ccccc23)cc1	-22%	?	-16%	35µM*	?	2%[0.457 µM]
NC(N)=N/N=C/c1c(Cl)cccc1Cl	100µM*!	-23%[59 µM]	4%	-23%	2%	0%
COc1ccc(Cn2c(N)c(C(=O)NCc3ccco3)c3nc4ccccc4nc32)cc1OC	?	?	18%	-4%	94%	0%
O=C(O)c1ccccc1S	?	40µM*	5%	nt	nt	3%
CCN(CC)c1ccc(N=Cc2c(O)n(-c3ccc(OC)cc3)c(=O)[nH]c2=O)cc1	?	50µM*	nt	3%	10%	0%
CCOCCSc1nc2c(c(-c3cccs3)c1C#N)CC/C2=C/c1cccs1	35µM*	28µM*	14%	36%	130%	11%
CNC(C)C1CC[C@H](N)[C@@H](OC2C(N)C[C@H](N)[C@@H](OC3OC[C@](C)(O)C(NC)[C@H]3O)C2O)O1 (stereo partly specified)	0%	-11%[2.33 µM]	nt	nt	nt	nt
CC1=NN(c2ccccc2)C(=O)C1/C=C1/C(=O)NC(=O)N(c2cccc(C)c2)C1=O (stereo unspecified)	-13%	-19%[59 µM]	-1%	nt	nt	?
OCCNCCc1c[nH]c2ccc(OCc3ccccc3)cc12	-7%	?	nt	40µM*	-9%	?
OC[C@H]1O[C@@H](n2cnc3cc(Cl)c(Cl)cc32)[C@H](O)[C@H]1O	11%	?	nt	nt	nt	nt
COc1ccc(CC2C(=O)NC(=O)N(c3ccccc3)C2=O)c(OC)c1 (stereo unspecified)	89µM*	?	-2%	-25%	23%	?
C=CCn1c(O)c(C(CC)=NCc2cccnc2)c(=O)[nH]c1=O	3%	-30%	0%	44%	38%	-3%
CCN1CCN(Cc2cccc(Oc3ccccc3)c2)CC1	?	3.5µM*	nt	3.2µM*	?	32µM*
SMILES	Sfp PPTase inh	G9a inh	L3MBTL1 inh	JMJD2A Tudor	HP1b binding inh	BAZ2B block
COc1ccc(CCNCc2sccc2C)cc1OC	8%	10%	2%	-2%	37%	-16%
Cc1cccc(-n2c(O)c(/C=N/NC(=O)c3ccncc3)c(=O)[nH]c2=O)c1	-1%	37%[12.7 µM]	-12%	79µM*	35%	?
CC(=O)C1CCC2C3CCC4CC(C)(O)CCC4(C)C3CCC12C (stereo unspecified)	25%	nt	nt	nt	nt	nt
COc1ccc(CN2C(=O)NC(=O)/C(=C/c3cc(OC)c(OC)c(OC)c3)C2=O)cc1	79µM*	45µM*	nt	-11%	4%	-13%
O=[N+]([O-])c1ccc(CN2CCN(c3ccc(Cl)cc3)CC2)o1	79µM*	nt	-13%	18µM*	?	45µM*
CCCC(=O)c1c(O)[nH]c(=O)[nH]c1=O	1%	-34%[12.7 µM]	nt	18µM*	19%	?
CN1CCN(c2ccc(Cl)cc2N)CC1	-6%	11%[0.501 µM]	3%	-5%	45%	7%
O=C1NC(=O)N(CC2CCCO2)C(=O)/C1=C/c1cccs1 (stereo unspecified)	79µM*	8%[12.7 µM]	-29%	-26%	28%	-4%
CN1C(=O)CCS(=O)(=O)[C@@H]1c1ccc(Cl)cc1	14%	5%[21.5 µM]	nt	nt	nt	nt
CCCCC/C=C\C/C=C\C/C=C\C/C=C\CCCC(=O)N[C@H](C)CO	22µM*!	1%[59 µM]	nt	nt	nt	nt
CCC(C)/C=C(C)/C=C/C1=CC2=C(Cl)C(=O)C(C)(OC(C)=O)C(=O)C2=CO1 (stereo unspecified)	10%	-45%[12.7 µM]	?	35µM*	?	25µM*
CC(C)(C)OC(=O)C(Br)CCBr (stereo unspecified)	-10%	nt	nt	nt	nt	nt
COc1cc2c(cc1OC)-c1c(OC)c(OC)c(C=O)c3c1[C@H](C2)N(C)CC3	-8%	nt	nt	nt	nt	nt
S=c1[nH]nc(-c2ccccc2)n1CC1CCCO1 (stereo unspecified)	?	?	nt	40µM*	48%	-1%
Cc1ccc(OCCn2cccc2/C=C2/C(=O)NC(=O)N(Cc3ccco3)C2=O)cc1	?	50µM*	nt	-30%	4%	-35%
CC(=O)N1CCN(c2ccc([N+](=O)[O-])cc2C=C2C(=O)NC(=O)NC2=O)CC1	-12%	40µM*	8%	0%	39%	13%
O=c1[nH]c(=S)n(C2CC2)c(O)c1C=Nc1ccc2c(c1)OCO2	56µM*	71µM*	nt	-12%	32%	3%
C[N+]1(C)C2CCC1CC(OC(=O)c1c[nH]c3ccccc13)C2 (stereo unspecified)	-5%	11µM*	9%	50µM*	27%	-31%
C[N+]1([O-])CCC[C@@H]1c1cccnc1 (stereo partly specified)	30%	32%[59 µM]	nt	nt	nt	nt
Clc1ccc(CNC2CN3CCC2CC3)cc1 (stereo unspecified)	4%	-15%[59 µM]	6%	-19%	33%	-5%

From PubChem
